In PubChem BioAssay (NCI):
About 83,000 compounds went through this panel and 20% of them were active in at least one assay; those are over-represented in the sample as a whole.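 The endpoint reported here, percent growth, reads 100 for growth as untreated, 0 for no net growth and -100 for all cells dead.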 Values without a mark were called inactive. Active and inactive are the calls of the source. How the source made its calls: active means growth percent below 10; inactive means the rest.

Columns and labels:
Assay in all cases: NCI-60 one-dose screen, 48 h (100 = growth as untreated, 0 = no growth, -100 = all killed)
Details in all cases: 10 µM unless noted
NCI-H23 lung = test system: NCI-H23 lung
NCI-H226 lung = test system: NCI-H226 lung
NCI-H322M lung = test system: NCI-H322M lung
HOP-62 NSCLC = test system: HOP-62 NSCLC
NCI-H460 lung = test system: NCI-H460 lung
HOP-92 NSCLC = test system: HOP-92 NSCLC
NCI-H522 lung = test system: NCI-H522 lung
A549/ATCC NSCLC = test system: A549/ATCC NSCLC
786-0 renal = test system: 786-0 renal
COLO 205 colon = test system: COLO 205 colon

SMILES | growth (NCI-H23 lung) | growth (NCI-H226 lung) | growth (NCI-H322M lung) | growth (HOP-62 NSCLC) | growth (NCI-H460 lung) | growth (HOP-92 NSCLC) | growth (NCI-H522 lung) | growth (A549/ATCC NSCLC) | growth (786-0 renal) | growth (COLO 205 colon)
COc1ccc2[nH]cc(/C=C3\C(=O)Nc4ccccc43)c2c1 | 42.3% | 62.1% | 37.8% | 28.8% | 26% | 31.3% | 17.5% | 26.5% | 53.8% | 40.6%
Cc1nn(-c2ccc(Cl)cc2)c(=O)n1CCN1CCOCC1 | 64.5% | 79.4% | 92.3% | 33.8% | 41.7% | 30.1% | 69% | 56.4% | 59.4% | 107%
CC1=NN(c2cccc(S(N)(=O)=O)c2)C(=O)C1 | 87.8% | 90.3% | 96.9% | 97.7% | 103% | -30.8% (active) | 113% | 87.4% | 100% | 108%
O=C(NCCNC(=O)c1cc(S(=O)(=O)NCCc2ccccc2)c(O)c(O)c1O)c1cc(S(=O)(=O)NCCc2ccccc2)c(O)c(O)c1O | 38.9% | 49.5% | 39.5% | 34.6% | 32.1% | 73.9% | 41.6% | 45.8% | 53.4% | 104%
NC(=O)Nc1ccc2ncnc(Nc3cccc(O)c3)c2c1 | 100% | 102% | 83.5% | 92.8% | 108% | 78% | 102% | 93.5% | 92.6% | 94.7%
Fc1ccc2c(CN3CCO[C@H](COc4cccc(Cl)c4)C3)c[nH]c2c1 | 75.5% | 64.9% | 74.6% | 22% | 30.2% | 45.2% | 36.3% | 44.4% | 27.2% | 69.1%
N#Cc1c(N)c(C(=O)c2ccc3c(c2)OCCO3)n2c1CCCC2 | 42.7% | 81.7% | 25.3% | 35.4% | 15.9% | 64.4% | -33.3% (active) | 34.5% | 53% | 14.9%
COc1cc(C)cc2oc3oc(=O)c(-c4csc(-c5cc6ccccc6oc5=O)n4)cc3c(=O)c12 | 101% | 102% | 105% | 103% | 106% | 105% | 103% | 114% | 106% | 119%
Cn1c(=O)c2c3c(oc2c2ccccc21)C(=O)c1ccccc1C3=O | 78.3% | 73.2% | 96.2% | 81.8% | 78.5% | 101% | 50.6% | 81.7% | 107% | 74.5%
Oc1ccc(Nc2ncnc3c2sc2ncccc23)cc1 | 11.2% | 42.6% | 47% | 9.02% (active) | 9.18% (active) | 28.5% | 33.6% | 26.9% | 12.5% | 36%
COc1ccc(/C=C(/C(=O)N2CCN(c3ccccc3)CC2)c2cc(OC)c(OC)c(OC)c2)cc1O | 31.5% | 28.9% | 42% | 20.6% | 5.38% (active) | 94% | -9.76% (active) | 17.4% | 25.5% | 35.7%
Cc1cc(C)c(C#N)c(SCC(=O)c2sc3c(C#N)c(C)cc(C)[n+]3c2[O-])n1 | 39.4% | 46.3% | 29% | 17% | 6.25% (active) | 51.8% | -31.1% (active) | 19.9% | 30.6% | 5.03% (active)
COc1ccc(/C(=C\c2cc(OC)c(OC)c(OC)c2)C(=O)N2CCNCC2)cc1 | 102% | 94% | 99.2% | 97.4% | 105% | 94% | 79.1% | 90.4% | 103% | 113%
Cc1n(Cc2ccc3ccccc3n2)cc[n+]1Cc1ccc2ccccc2c1 | 2.01% (active) | 12.7% | 26% | 13.3% | 10.2% | -6.1% (active) | 3.95% (active) | 33.5% | 63.3% | -38.4% (active)
COc1ccc(CCN2COc3c([C@@H](C)CCC=C(C)C)ccc(C)c3C2)cc1OC | 39.1% | 82.3% | 88.2% | 73.4% | 34.5% | -1.29% (active) | 64.7% | 74.3% | 52.4% | -92.9% (active)
COc1cc(NC(C)CCCN)c2ncccc2c1Sc1ccc(Cl)cc1 (stereo not given) | 86% | 76.1% | 77% | 67.7% | 10.1% | 15.2% | 75.4% | 59.1% | 63.7% | -77.4% (active)
N#Cc1c(N)n(C2OC(CO)C(O)C2O)c2ncnc(N)c12 (stereo not given) | -8.8% (active) | 12.1% | -27.6% (active) | -12.7% (active) | 0.304% (active) | -21.3% (active) | -56.1% (active) | 1.3% (active) | -7.63% (active) | -32.8% (active)
C=CCn1c(C)nc2cc(Nc3nc(N4CCCC4)nc4nc[nH]c34)ccc21 | 52.4% | 58.9% | 50.9% | 50.6% | 0.371% (active) | -39.5% (active) | 56.3% | 46.3% | -76.1% (active) | 73.4%
c1ccc2c(Cc3csc4ccccc34)csc2c1 | 84.7% | 95.1% | 87.2% | 83.2% | 104% | 77.7% | 65.3% | 83% | 93.8% | 83.3%
O=c1cc(-c2ccc3c(c2)OCCO3)oc2cc(Cl)ccc12 | 61% | -12.9% (active) | -6.58% (active) | 1.84% (active) | -57.9% (active) | -8.2% (active) | -12.7% (active) | 11.2% | -42.8% (active) | 40.7%
O=[N+]([O-])c1cccc([I+]c2ccccc2)c1 | 49.8% | 59% | 76.6% | -26.8% (active) | 18.2% | 93.6% | 50.3% | 47.7% | 70.8% | 40.1%
N#Cc1ccc(NC(=O)Nc2nc3ccc(OC(F)(F)F)cc3s2)cc1 | -22.1% (active) | 12.7% | 4% (active) | 3.68% (active) | -3.29% (active) | -13.1% (active) | -33.5% (active) | 3.01% (active) | -12.6% (active) | -90.1% (active)
COc1cc2c(cc1OC)C(=O)C(Br)CC2 (stereo not given) | 45.8% | 90.8% | 102% | 51% | 75% | 20.2% | -17.3% (active) | 80.1% | 63.8% | 24.6%
O=C(Nc1ccc2[nH]c3ccccc3c2c1)c1ccccc1Cl | 67.7% | 81.1% | 56.4% | 45.1% | 22.5% | 76.1% | 15.7% | 40.5% | 62.1% | 14%
CCCOC(=O)C1c2cc3c(cc2CC(C)C1C(=O)OCCC)OCO3 (stereo not given) | 85.8% | 94.1% | 80.9% | 95.3% | 103% | 70.3% | 70% | 92.6% | 94.5% | 121%
COc1ccc(-c2n[nH]nc2-c2cc(OC)c3c(c2)OCO3)cc1 | 10.4% | 69.1% | 13.9% | 18.5% | 7.77% (active) | 29% | -51.6% (active) | 13.9% | 20.5% | -93.1% (active)
CCCCCCCCCCCCCC(=S)NCCCC[C@H](NC(=O)OCc1ccccc1)C(=O)Nc1ccccc1 | 37.2% | 60.8% | 95.2% | 58.4% | 45.5% | 19.8% | 27.6% | 49.3% | 48.8% | 55.6%
